PAFAH1B3 FP inh – blocks human PAF acetylhydrolase 1B catalytic subunit 3. Q15102. recombinant PAFAH1B3, FP-rhodamine probe, fluorescence polarization. inhibition, % at 3.39 µM. actives 0.28% (n = 340,000). AID 492972;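 active = inhibition above the screen-wide average of all tested compounds plus 3 SD, cut at about 25% in these data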;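 note: 0% = enzyme with DMSO only and 100% = wells lacking PAFAH1B3 protein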
Target sequence (Q15102 whole entry, looked up): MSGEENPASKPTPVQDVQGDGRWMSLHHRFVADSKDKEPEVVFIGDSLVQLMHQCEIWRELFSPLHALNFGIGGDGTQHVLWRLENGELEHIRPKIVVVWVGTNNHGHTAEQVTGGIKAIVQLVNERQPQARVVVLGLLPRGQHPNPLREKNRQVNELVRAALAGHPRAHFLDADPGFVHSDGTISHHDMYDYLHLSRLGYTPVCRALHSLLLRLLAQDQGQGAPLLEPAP
Fam108B inh – Fam108B inhibition, counter-screen for RBBP9 inhibitors; inhibition, % at 9.51 µM; AID 1947; actives 0.33% (n = 300,000); recombinant Fam108B, FP-Rh probe fluorescence polarization;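 active = inhibition above the screen mean inhibition plus 3 SD, computed separately per campaign, cut at about 18% in these data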;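 note: inhibitors lower polarization as less probe binds the enzyme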
PAFAH2 FP inh – inhibitors of human PAFAH2; actives 0.99% (n = 340,000); inhibition, % at 3.39 µM; recombinant PAFAH2, FP-rhodamine activity probe, fluorescence polarization; AID 492956;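 active = inhibition above the mean over all tested compounds plus 3 SD, cut at about 30% in these data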;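 note: inhibitors block probe labeling of enzyme so polarization drops; 0% = enzyme with DMSO and 100% = wells lacking PAFAH2 protein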
PME-1 inh – blocks human protein phosphatase methylesterase 1; Q9Y570; recombinant PME-1, FP-Rh probe fluorescence polarization; inhibition, % at 5.9 µM; actives 0.53% (n = 320,000); AID 2130;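 active = inhibition above the campaign mean of all compounds plus 3 SD, cut at about 26% in these data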;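 note: competitive labeling of PME-1 active site by serine hydrolase directed probe; 0% = PME-1 with DMSO and 100% = wells lacking PME-1 enzyme; inhibitors block probe labeling so polarization falls and inhibition rises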
PAFAH1B2 inh – PAFAH1B2 (human) inhibition. AID 492953. recombinant PAFAH1B2, FP-rhodamine activity probe, fluorescence polarization. P68402. inhibition, % at 3.39 µM. actives 1.2% (n = 340,000);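 active = inhibition above the mean of all tested compounds plus 3 SD, cut at about 24% in these data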;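 note: 0% = enzyme with DMSO and 100% = wells lacking PAFAH1B2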
Target sequence (P68402 whole entry, looked up): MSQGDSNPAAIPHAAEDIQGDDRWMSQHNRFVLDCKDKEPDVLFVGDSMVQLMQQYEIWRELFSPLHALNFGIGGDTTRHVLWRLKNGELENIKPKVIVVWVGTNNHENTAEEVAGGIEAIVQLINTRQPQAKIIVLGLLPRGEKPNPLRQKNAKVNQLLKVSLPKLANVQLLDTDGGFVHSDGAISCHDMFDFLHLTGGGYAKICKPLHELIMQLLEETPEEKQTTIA
pPAFAH inh – pPAFAH (human) enzyme inhibition; inhibition, % at 3.39 µM; Q13093; actives 1.5% (n = 330,000); AID 463082; recombinant pPAFAH, FP-rhodamine probe fluorescence polarization;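 active = inhibition above the mean inhibition across the screen plus 3 SD, cut at about 25% in these data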;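 note: inhibitors block binding of the rhodamine activity-based probe so polarization drops; 0% = enzyme with DMSO and 100% = wells lacking pPAFAH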
PAFAH2 confirm – confirmation of human PAFAH2 inhibitors; shares compounds with PAFAH2 FP inh; inhibition, % at 3.39 µM; recombinant PAFAH2, FP-rhodamine activity probe, fluorescence polarization; actives 65% (n = 2,300);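 active = mean inhibition over three repeats above a set limit taken from the earlier primary screen, cut at about 30% in these data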;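 note: inhibitor blocks binding of rhodamine activity probe so polarization falls; 0% = enzyme with DMSO and 100% = wells lacking PAFAH2 protein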
The depositor's hits bear a star; nt = not tested or not shown. Only some compounds are listed: those with a hit (about 2.9% of all), similar ones and a draw of the others.

SMILES | PAFAH1B3 FP inh | Fam108B inh | PAFAH2 FP inh | PME-1 inh | PAFAH1B2 inh | pPAFAH inh | PAFAH2 confirm
Cc1ccc(S(=O)(=O)N2CCOCC2)cc1NC(=O)COC(=O)c1ccc(Cl)s1 | 5.7 | nt | 44.1* | nt | 5.8 | 2.6 | 32.5*
CCN1CCN(C(=O)/C=C/c2c(F)cccc2Cl)CC1 | 11.9 | 3.7 | 3.8 | -6.9 | 5.6 | 4.5 | nt
Cc1ccc(NC(=O)c2cc3ccccc3cc2O)cc1 | 4.9 | 6.9 | 3.0 | 1.2 | 4.7 | 11.6 | nt
N[C@@H](Cc1cc(I)c(O)c(I)c1)C(=O)O | 17.1 | 8.7 | 54.0* | -2.7 | 15.4 | -3.1 | 8.6
Cc1cccc(C(=O)O/N=C(\N)Cc2cccc3ccccc23)c1 | -1.8 | 0.0 | 75.3* | 0.5 | 5.4 | 6.7 | 73.7*
COc1ccccc1NS(=O)(=O)c1ccc(NC(=O)c2nc3ncccn3n2)cc1 | 5.4 | nt | -3.9 | nt | -2.5 | nt | nt
O=C(COC(=O)c1ccc(Br)cc1)NCc1ccccc1 | 8.4 | 1.7 | 31.3* | 2.2 | 1.1 | 10.7 | 24.5
COc1ccc(C)cc1N=Nc1ccc(O)c2ncccc12 | 3.4 | nt | -2.4 | nt | 2.8 | nt | nt
O=C(NCC1CCCO1)NC12CC3CC(CC(C3)C1)C2 (stereo not given) | -0.2 | 1.7 | 33.5* | 4.8 | 2.2 | 6.0 | 26.6
Cc1ccc(SCC(=O)NCC(C)C)cc1 | 0.7 | 2.7 | 4.3 | 2.3 | 14.9 | -3.5 | nt
O=C(O)c1ccc(CSc2nnnn2-c2ccc(F)cc2)cc1 | 5.3 | -7.5 | 5.6 | 1.9 | -0.1 | 1.6 | nt
Cc1cc(-c2nc3ccccc3c(=O)o2)ccc1[N+](=O)[O-] | 8.8 | -2.1 | 69.6* | -3.5 | 2.6 | -4.5 | 69.8*
COc1cc(/C=C2\S/C(=N/S(=O)(=O)Cc3ccccc3)NC2=O)c([N+](=O)[O-])cc1OC | 9.9 | 3.7 | 9.8 | -2.7 | 13.9 | 19.8 | nt
CCOC(=O)Cc1cc(=O)n2[nH]c(C)c(-c3ccccc3)c2n1 | -5.3 | -7.0 | -3.1 | -13.0 | -1.0 | 16.5 | nt
COCCCNC(=O)Cc1c(C)c2c(cc(C)c3c(C(C)(C)C)coc32)oc1=O | 5.8 | 5.6 | 33.2* | -1.5 | 9.2 | 12.2 | 20.0
CCCNc1c(N)n(-c2ccccc2)c(=O)[nH]c1=O | -1.0 | -1.3 | -3.5 | -4.8 | -4.7 | -3.9 | nt
CC(=O)Nc1ccc(S(=O)(=O)N2CCN(C(=O)N3CCOCC3)CC2)cc1 | 3.9 | -4.3 | 10.2 | -2.9 | 0.1 | 1.4 | nt
COc1ccc(NC(=S)NC2CCCC2)c(OC)c1 | 7.5 | 0.7 | -8.7 | -2.4 | 3.4 | -4.3 | nt
COc1cc(C)ccc1OCCOc1c(C)cccc1Cl | 1.6 | -4.0 | 2.9 | -6.7 | 6.3 | 5.1 | nt
O=C(COC(=O)C12CC3CC(CC(O)(C3)C1)C2)Nc1cccc(Br)c1 | 7.6 | nt | 74.3* | nt | 9.6 | nt | 69.1*
CCCOc1ccccc1/C=C(\C#N)C(=O)Nc1cccc(C)n1 | 8.8 | 12.2 | 57.6* | -2.0 | 2.1 | 3.0 | 51.9*
O=[N+]([O-])c1cccc(S(=O)(=O)Nc2nc3ccccc3nc2Nc2cccc(S(=O)(=O)N3CCCCC3)c2)c1 | 7.8 | nt | 44.5* | nt | 21.0 | nt | 12.7
Cn1c(C(O)C(O)c2ccccc2)nc2ccccc21 (stereo not given) | 5.8 | 1.7 | -2.5 | 3.3 | 2.1 | 4.4 | nt
COC(=O)c1cc(C(=O)c2cc(Br)ccc2O)coc1=N | 0.0 | -0.8 | 30.9* | -3.1 | 1.8 | 1.1 | 5.3
N#CCC(=O)Nc1ccccc1C(=O)O | -2.5 | 1.3 | 3.6 | -2.0 | 3.6 | -2.7 | nt
SMILES | PAFAH1B3 FP inh | Fam108B inh | PAFAH2 FP inh | PME-1 inh | PAFAH1B2 inh | pPAFAH inh | PAFAH2 confirm
Cc1ccc(S(=O)(=O)NCC(=O)OCC(=O)Nc2cccc(S(=O)(=O)N3CCOCC3)c2)cc1 | 12.8 | nt | 7.8 | nt | 2.5 | 13.9 | nt
C=CCN1C=C2C(=O)C(C)(OC(=O)c3cccs3)C(=O)C=C2C=C1CCCC(=O)OC (stereo not given) | 1.4 | -0.7 | 0.9 | 8.0 | 3.2 | 1.1 | nt
Cc1onc(-c2ccccc2)c1C(=O)Nc1ccc(S(=O)(=O)N2CCCC2)cc1 | 4.9 | 3.7 | 1.3 | 6.1 | -2.9 | 3.9 | nt
COc1ccccc1NC(=O)CC1Nc2ccccc2NC1=O (stereo not given) | 9.0 | 3.4 | 86.3* | 17.6 | 5.2 | 8.7 | -0.7
Cc1ccc(S(=O)(=O)N2CCOCC2)cc1NC(=O)COC(=O)c1cccc(Cl)c1Cl | -0.8 | nt | 41.3* | nt | 3.1 | nt | 26.8
O=C1C(=O)N(CCCN2CCOCC2)C(c2ccc(F)cc2)/C1=C(\O)c1ccc2c(c1)OCCO2 (stereo not given) | 1.0 | 5.8 | 48.4* | -1.2 | 4.4 | 2.4 | 2.6
Cc1cccc(NC(=O)CNC(=O)c2ccc(-n3cncn3)c([N+](=O)[O-])c2)c1C | 5.0 | -1.0 | 38.3* | 1.0 | -3.6 | -2.2 | -2.9
Cc1ccc2nc(-c3ccccc3C)oc(=O)c2c1 | 2.9 | -0.7 | 65.1* | -3.2 | -1.5 | 3.8 | 45.5*
Cc1ccc(C(=O)C(C)OC(=O)CCN2C(=O)C3C4C=CC(C5CC45)C3C2=O)cc1 (stereo not given) | -0.5 | -4.8 | 0.8 | -0.3 | 3.8 | 8.4 | nt
CC1(C)CC(=O)c2cc3c(nc2C1)CC(C)(C)CC3=O | 0.8 | -0.8 | 50.5* | 5.4 | 8.7 | 3.4 | 34.2*
Cc1cc(NC(=O)COC(=O)C2CC2)ccc1Br | -3.5 | nt | 77.4* | 0.3 | -2.4 | 14.0 | 74.3*
Cc1ccc(C(=O)OCC(=O)Nc2ccc3c(c2)OCO3)o1 | 7.8 | 1.4 | 62.0* | -1.4 | 3.9 | 5.9 | 60.1*
COc1ccc(-n2nnnc2SCC(=O)N2CCCc3ccccc32)cc1OC | -1.1 | 1.1 | -5.4 | -4.9 | 4.6 | 4.2 | nt
N#C/C(=C\c1ccc(O)c(O)c1)C(=O)N1CCc2ccccc21 | 23.1 | 5.6 | 48.7* | 3.3 | 10.1 | 3.4 | 33.2*
O=C(COC(=O)c1ccc2c(c1)OCCO2)NCCc1ccccc1 | 7.0 | nt | 45.6* | nt | 3.7 | 12.0 | 41.4*
CN(Cc1ccccc1F)C(=O)CNC(=O)Cc1cccc2ccccc12 | 0.5 | -0.2 | -0.9 | -0.9 | 2.4 | 2.5 | nt
O=C1CCC/C=C\C[C@@H](CC(=O)N(CCO)Cc2ccccc2)C(=O)N[C@H](c2ccccc2)CO1 | 6.5 | nt | 66.2* | nt | 7.4 | 8.7 | 56.3*
C/C(=N\NC(=O)C1(C)CC1(Br)Br)c1cccc(NC(=O)c2ccc(C)o2)c1 (stereo not given) | -1.4 | -3.2 | -2.2 | 8.4 | 5.0 | -1.5 | nt
CC(C(=O)NCCCn1ccnc1)(c1ccccc1)c1ccccc1 | 1.1 | 0.6 | 3.2 | -0.6 | 3.8 | 0.4 | nt
CCn1c(C(=O)N2CCC(C(=O)NCc3cccs3)CC2)cc2sccc21 | 11.1 | -2.4 | -1.1 | 1.1 | 0.1 | -8.1 | nt
CC(C)(C)NC(=O)COC(=O)c1ccccc1C(=O)c1ccccc1 | 10.9 | 2.8 | 69.2* | -4.4 | 4.1 | 3.1 | 55.7*

Screening data (PubChem)
